Test results as given in PubChem BioAssay (EPA / NIEHS).
The source made the active and inactive calls. The calls were made as follows: active = hit-call score of the fitted dose curve at least 0.9, where 1 is the maximum; inactive = score below 0.9.

Legend:
[1] = ATG_CRE_CIS: Attagene CIS-FACTORIAL HepG2 Assay for human cAMP Responsive Element (CRE) binding protein 3 (AID 2282926); conditions: HepG2 CRE cis-reporter, Attagene multiplexed mRNA; actives raise or lower the signal
Method in brief: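 Induced reporter mRNA from a CRE cis element, measured in HepG2 among many multiplexed units at 24 h. Detection used RT-PCR plus capillary electrophoresis of fluorescent fragments; DMSO served as negative control.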

[2] = target: CCAAT/enhancer-binding protein beta (Homo sapiens) (UniProt P17676); assay: ATG_C_EBP_CIS: Attagene CIS-FACTORIAL HepG2 Assay for human CCAAT/Enhancer Binding Protein (C/EBP) beta (AID 2282927); conditions: HepG2 Attagene cis-factorial transcription factor reporter; actives raise or lower the signal
Sequence of CCAAT/enhancer-binding protein beta (Homo sapiens) (P17676 whole entry, looked up, the tested form may be a part): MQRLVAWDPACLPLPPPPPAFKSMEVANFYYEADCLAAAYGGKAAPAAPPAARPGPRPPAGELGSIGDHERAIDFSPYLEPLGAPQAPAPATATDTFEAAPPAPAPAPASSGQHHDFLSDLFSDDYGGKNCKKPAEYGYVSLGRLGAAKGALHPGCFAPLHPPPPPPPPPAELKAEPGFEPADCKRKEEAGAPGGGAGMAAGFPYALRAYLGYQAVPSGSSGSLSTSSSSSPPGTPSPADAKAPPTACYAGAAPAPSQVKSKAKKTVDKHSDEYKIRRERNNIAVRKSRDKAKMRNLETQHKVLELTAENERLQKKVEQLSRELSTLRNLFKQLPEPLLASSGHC
Method in brief: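 Chemical-treated HepG2 cells (24 h) bearing cis-regulated reporter constructs were processed for total RNA, then reverse transcription, PCR amplification, fluorescent primer extension and fragment analysis; gain- and loss-of-signal were fitted against DMSO.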

[3] = ATG_DR4_LXR_CIS: Attagene CIS-FACTORIAL HepG2 Assay for human Liver X Receptor (LXR), DR4 submotif (AID 2282929); conditions: HepG2 Attagene DR4 cis-reporter, mRNA transcription; actives raise or lower the signal
Method in brief: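 HepG2 cells transiently transfected with cis-promoter-driven multiplexed reporter units (DR4 element) were dosed for 24 h. Reporter mRNA was quantified by RT-PCR, fluorescent primer extension, HpaI digestion and capillary electrophoresis; bidirectional fitting versus DMSO baseline.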

[4] = target: Aryl hydrocarbon receptor (Homo sapiens) (UniProt P35869); assay: ATG_Ahr_CIS: Attagene CIS-FACTORIAL HepG2 Assay for human Aryl Hydrocarbon Receptor (Ahr) (AID 2282930); conditions: HepG2 AhR cis-factorial reporter transcription; actives raise or lower the signal
Sequence of Aryl hydrocarbon receptor (Homo sapiens) (P35869 whole entry, looked up): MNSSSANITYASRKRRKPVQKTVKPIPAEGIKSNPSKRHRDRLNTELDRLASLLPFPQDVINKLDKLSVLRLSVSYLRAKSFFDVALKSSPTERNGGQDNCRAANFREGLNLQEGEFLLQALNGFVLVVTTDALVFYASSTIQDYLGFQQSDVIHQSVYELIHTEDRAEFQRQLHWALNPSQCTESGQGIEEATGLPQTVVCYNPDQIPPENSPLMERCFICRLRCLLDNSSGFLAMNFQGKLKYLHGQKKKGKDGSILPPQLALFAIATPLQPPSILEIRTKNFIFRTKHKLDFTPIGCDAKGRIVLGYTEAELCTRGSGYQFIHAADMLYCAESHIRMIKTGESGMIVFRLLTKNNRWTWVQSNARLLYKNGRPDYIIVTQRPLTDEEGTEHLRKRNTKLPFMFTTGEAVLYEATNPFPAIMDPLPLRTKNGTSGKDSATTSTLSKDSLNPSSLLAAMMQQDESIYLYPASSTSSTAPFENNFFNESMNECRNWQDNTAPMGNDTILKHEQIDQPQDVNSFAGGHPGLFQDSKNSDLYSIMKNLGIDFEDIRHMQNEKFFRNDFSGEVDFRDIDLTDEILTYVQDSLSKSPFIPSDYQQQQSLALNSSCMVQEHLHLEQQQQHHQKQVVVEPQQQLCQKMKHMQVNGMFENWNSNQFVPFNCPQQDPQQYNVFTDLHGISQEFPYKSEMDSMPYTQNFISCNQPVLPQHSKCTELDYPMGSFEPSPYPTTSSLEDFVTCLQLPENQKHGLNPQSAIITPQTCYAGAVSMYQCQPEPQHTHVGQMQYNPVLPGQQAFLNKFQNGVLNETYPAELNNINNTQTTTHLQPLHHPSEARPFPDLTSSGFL
Method in brief: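 Following 24 h of chemical dosing, transfected HepG2 liver cells with cis-driven reporter units were lysed for RNA; reporter mRNA was quantified via RT-PCR and capillary electrophoresis, and responses fitted bidirectionally from DMSO.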

[5] = ATG_AP_1_CIS: Attagene CIS-FACTORIAL HepG2 Assay for human Activator Protein 1 (AP-1) (AID 2282931); conditions: HepG2 Attagene cis-factorial AP-1 reporter mRNA; actives raise or lower the signal
Method in brief: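 HepG2 cells transiently transfected with cis-element-driven multiplex reporter units; 24 h compound exposure. Reporter mRNA quantified by RT-PCR, FAM-labelled fragments resolved by capillary electrophoresis; bidirectional fit versus DMSO baseline.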

[6] = ATG_AP_2_CIS: Attagene CIS-FACTORIAL HepG2 Assay for human Activator Protein 2 (AP-2) (AID 2282932); conditions: HepG2 AP-2 cis-reporter, Attagene transcription factor profiling; actives raise or lower the signal
Method in brief: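 Assay in transfected HepG2 with promoter-regulated reporters, 24 h incubation after dosing. Signal is reporter mRNA fluorescence (RT-PCR, capillary electrophoresis), analysed for both increases and decreases relative to DMSO controls.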

[7] = ATG_BRE_CIS: Attagene CIS-FACTORIAL HepG2 Assay for human Bone Morphogenetic Protein (BMP) Response Element (BRE) (AID 2282933); conditions: HepG2 BMP response element reporter, Attagene transcription factor profiling; actives raise or lower the signal
Method in brief: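 HepG2 cells transiently transfected with CIS reporter units (endogenous TF activity, BMP response element), dosed 24 h. Reporter mRNA quantified by RT-PCR, fluorescent labelling and capillary electrophoresis; bidirectional fit vs DMSO baseline.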

[8] = target: Retinoic acid receptor alpha (Homo sapiens) (UniProt P10276); assay: ATG_DR5_RAR_CIS: Attagene CIS-FACTORIAL HepG2 Assay for human Retinoic Acid Receptor Alpha (RARE), DR5 submotif (AID 2282934); conditions: HepG2 Attagene cis-factorial RARE DR5 reporter, mRNA; actives raise or lower the signal
Sequence of Retinoic acid receptor alpha (Homo sapiens) (P10276 whole entry, looked up): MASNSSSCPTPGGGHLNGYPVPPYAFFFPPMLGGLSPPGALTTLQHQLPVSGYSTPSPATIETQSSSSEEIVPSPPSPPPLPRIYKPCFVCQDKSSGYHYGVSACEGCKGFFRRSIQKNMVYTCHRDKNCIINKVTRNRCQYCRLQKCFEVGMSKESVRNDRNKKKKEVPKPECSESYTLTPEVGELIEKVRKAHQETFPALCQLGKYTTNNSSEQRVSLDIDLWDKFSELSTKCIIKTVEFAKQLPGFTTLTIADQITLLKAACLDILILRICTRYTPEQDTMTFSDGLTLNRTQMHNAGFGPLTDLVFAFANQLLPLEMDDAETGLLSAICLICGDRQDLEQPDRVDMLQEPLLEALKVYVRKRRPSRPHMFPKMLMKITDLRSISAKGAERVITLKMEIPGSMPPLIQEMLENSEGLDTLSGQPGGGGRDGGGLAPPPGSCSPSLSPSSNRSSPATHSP
Method in brief: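 Transfected HepG2 reporter cells are exposed to chemicals for 24 h. Then RNA is extracted and the DR5 element reporter transcript is measured by RT-PCR and capillary electrophoresis, with bidirectional curve fitting relative to DMSO.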

[9] = ATG_M_61_CIS: Attagene CIS-FACTORIAL HepG2 Assay for M61 Transcription Factor (Internal Marker) (AID 2282937); conditions: HepG2 Attagene CIS-FACTORIAL M61 internal marker reporter; actives raise or lower the signal
Method in brief: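 HepG2 cells transiently transfected with cis-element-driven multiple reporter transcription units, dosed for 24 h. Reporter mRNA measured by RT-PCR, 6-FAM primer-extension labelling, HpaI digestion and capillary electrophoresis; bidirectional fit versus DMSO baseline.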

[10] = ATG_EGR_CIS: Attagene CIS-FACTORIAL HepG2 Assay for human Early Growth Response 1 (EGR1) (AID 2282938); conditions: HepG2 Attagene CIS-FACTORIAL EGR reporter mRNA; actives raise or lower the signal
Method in brief: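 HepG2 cells transiently transfected with cis-promoter-driven multiplexed reporter transcription units; reporter mRNA measured 24 h after compound dosing by RT-PCR, 6-FAM primer extension, HpaI digestion and capillary electrophoresis. Bidirectional fit versus DMSO baseline.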

[11] = ATG_M_19_CIS: Attagene CIS-FACTORIAL HepG2 Assay for M19 Transcription Factor (Internal Marker) (AID 2282939); conditions: HepG2 Attagene CIS-FACTORIAL M19 internal marker reporter; actives raise or lower the signal
Method in brief: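 HepG2 cells transiently transfected with cis-regulated multiplexed reporter units, dosed 24 h. Reporter mRNA quantified by RT-PCR and capillary electrophoresis; internal background marker fitted bidirectionally versus DMSO.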

[12] = ATG_ERE_CIS: Attagene CIS-FACTORIAL HepG2 Assay for Estrogen Response Element (ERE) (AID 2282940); conditions: HepG2 ERE cis-reporter, Attagene RNA transcript; actives raise or lower the signal
Method in brief: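 HepG2 cells transiently transfected with multiplexed cis-element reporter units, measuring endogenous transcription factor activity; ERE reporter mRNA quantified after 24 h exposure by RT-PCR, fluorescent labelling, HpaI digestion and capillary electrophoresis. Bidirectional change versus DMSO.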

[13] = ATG_Ets_CIS: Attagene CIS-FACTORIAL HepG2 Assay for human Erythroblast Transformation Specific (ETS) (AID 2282941); conditions: HepG2 ETS cis-reporter transcription, actives raise or lower the signal
Method in brief: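 Cis-regulated reporter mRNA induction in HepG2 (transient transfection), 24 h exposure, RT-PCR plus capillary electrophoresis detection; DMSO serves as negative control and baseline.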

[14] = target: Hepatocyte nuclear factor 3-beta (Homo sapiens) (UniProt Q9Y261); assay: ATG_FoxA2_CIS: Attagene CIS-FACTORIAL HepG2 Assay for human Forkhead box A2 (FOXA2) (AID 2282942); conditions: HepG2 cis-reporter transcription factor activity, 24 h; actives raise or lower the signal
Sequence of Hepatocyte nuclear factor 3-beta (Homo sapiens) (Q9Y261 whole entry, looked up): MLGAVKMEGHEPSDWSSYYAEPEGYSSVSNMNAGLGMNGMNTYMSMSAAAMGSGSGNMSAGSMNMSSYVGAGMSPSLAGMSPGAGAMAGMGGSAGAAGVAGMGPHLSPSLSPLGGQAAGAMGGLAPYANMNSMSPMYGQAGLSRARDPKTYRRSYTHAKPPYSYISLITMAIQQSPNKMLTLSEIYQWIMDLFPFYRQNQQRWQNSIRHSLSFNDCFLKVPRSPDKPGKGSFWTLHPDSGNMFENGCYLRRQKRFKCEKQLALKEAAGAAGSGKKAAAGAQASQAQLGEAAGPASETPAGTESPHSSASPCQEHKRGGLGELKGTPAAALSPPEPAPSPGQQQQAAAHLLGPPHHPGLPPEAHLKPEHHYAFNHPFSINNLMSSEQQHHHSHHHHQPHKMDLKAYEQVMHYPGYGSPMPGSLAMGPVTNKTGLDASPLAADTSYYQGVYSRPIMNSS
Method in brief: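 HepG2 cells transiently transfected with multiple cis-regulated reporter transcription units, dosed for 24 h. Reporter mRNA measured by RT-PCR, 6-FAM labelling, HpaI digestion and capillary electrophoresis; bidirectional fitting against DMSO baseline.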

[15] = ATG_FoxO_CIS: Attagene CIS-FACTORIAL HepG2 Assay for human Forkhead box O (FoxO) (AID 2282943); conditions: HepG2 Attagene cis-reporter, FoxO element, mRNA; actives raise or lower the signal
Method in brief: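 24 h chemical exposure, HepG2 with transient cis-MRTU transfection. RNA extraction, oligo(dT) RT, reporter-specific PCR, primer-extension labelling, HpaI digestion, CE fragment analysis; bidirectional fit, DMSO baseline.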

[16] = ATG_GATA_CIS: Attagene CIS-FACTORIAL HepG2 Assay for human GATA Binding Protein (AID 2282944); conditions: HepG2 GATA cis-element reporter, Attagene multiplex mRNA; actives raise or lower the signal
Method in brief: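 HepG2 cells transiently transfected with multiplexed cis-element reporter units measure endogenous GATA activity; after 24 h compound exposure, reporter mRNA quantified by RT-PCR and capillary electrophoresis. Changes fitted in both directions vs DMSO.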

[17] = ATG_GLI_CIS: Attagene CIS-FACTORIAL HepG2 Assay for human Zinc Finger Protein GLI1 (AID 2282945); conditions: HepG2, Attagene cis-factorial reporter mRNA, GLI element; actives raise or lower the signal
Method in brief: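 HepG2 cells transiently transfected with cis-promoter multiplexed reporter units report endogenous transcription factor activity. After 24 h chemical exposure, reporter mRNA was quantified by RT-PCR, 6-FAM labelling, HpaI digestion and capillary electrophoresis, with bidirectional fitting against DMSO.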

[18] = target: Transcription factor E2F1 (Homo sapiens) (UniProt Q01094); assay: ATG_E2F_CIS: Attagene CIS-FACTORIAL HepG2 Assay for human E2F Transcription Factor 1 (AID 2282935); conditions: HepG2 Attagene cis-reporter, E2F reporter RNA transcripts; actives raise or lower the signal
Sequence of Transcription factor E2F1 (Homo sapiens) (Q01094 whole entry, looked up): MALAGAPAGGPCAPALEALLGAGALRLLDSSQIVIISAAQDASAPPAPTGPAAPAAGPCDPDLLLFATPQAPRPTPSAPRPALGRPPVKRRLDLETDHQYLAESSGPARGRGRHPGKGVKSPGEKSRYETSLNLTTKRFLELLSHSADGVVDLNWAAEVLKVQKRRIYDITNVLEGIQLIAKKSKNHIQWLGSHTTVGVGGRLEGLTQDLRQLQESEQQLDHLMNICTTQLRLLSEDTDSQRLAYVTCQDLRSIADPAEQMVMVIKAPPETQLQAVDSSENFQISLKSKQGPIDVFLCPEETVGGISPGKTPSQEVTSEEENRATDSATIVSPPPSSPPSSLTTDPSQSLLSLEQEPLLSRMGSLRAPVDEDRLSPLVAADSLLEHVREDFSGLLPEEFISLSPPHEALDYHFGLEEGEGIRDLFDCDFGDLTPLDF
Method in brief: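 In this cis-factorial format, endogenous factor activity drives transfected reporters in HepG2; transcripts collected at 24 h are quantified by fluorescence after RT-PCR and capillary separation.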

[19] = ATG_E_Box_CIS: Attagene CIS-FACTORIAL HepG2 Assay for human Enhancer Box (E-box) (AID 2282936); conditions: HepG2 E-box cis-reporter transcription, actives raise or lower the signal
Method in brief: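 Measured 24 h post-dosing in HepG2 cells transfected with multiple cis-regulated reporter units, signal being reporter mRNA induction detected by fluorescent RT-PCR with capillary electrophoresis; gain or loss fitted against DMSO.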

Measured: outcome

CCC(=O)OCCOc1ccccc1
not listed: [18] | [19]
inactive: all other assays above

C[N+](C)(C)CCCCCC[N+](C)(C)C
not listed: [3] | [11] | [12]
inactive: all other assays above

C=COCCOCCOC=C
not listed: [12]
inactive: all other assays above

CS(=O)(=O)c1ccc(Cl)cc1
not listed: [12] | [19]
inactive: all other assays above

CCCCCCOC(=O)C(C)C
not listed: [11] | [12]
inactive: all other assays above

CC/C=C\CC/C=C/CO
not listed: [12] | [14]
inactive: all other assays above

COC(C)(C)CC(C)=O
not listed: [3] | [12] | [19]
inactive: all other assays above

CCOC(=O)CN
not listed: [10] | [12] | [14] | [19]
inactive: all other assays above
